Assay outcomes as filed in PubChem.
Only a selection was taken, and hits are over-represented in it overall.
TbPYK inhibitor: qHTS of Trypanosoma Brucei Inhibitors | AID 624173, 2012 | TbPYK enzyme, Kinase-Glo Plus ATP luminescence, 45 min | pyruvate kinase (Trypanosoma brucei), Q57TT1 | hit rate 0.12% among 410,000 | Potency, µM (doses to about 76.8 µM), without a hit: top-dose activity, negative = inhibition, usual class: inhibitors; also: potency is read from the fitted curve at half-maximal effect; % is scaled to controls: 0 for no effect and ±100 for the full control effect; nearly all actives have a fitted effect of over 50% in size
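ADP (130 uM final) triggers the TbPYK reaction after compound addition; incubation is 45 min at room temperature. Kinase-Glo Plus is then added and luminescence imaged. Normalized data are fitted to concentration-effect curves.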
Sm TGR block: qHTS Assay for the Inhibitors of Schistosoma Mansoni Peroxiredoxins; AID 485364, 2010; hit rate 3% among 360,000; purified TGR, DTNB reduction, TNB absorbance 405 nm; Potency, µM (highest dose often 114 µM), inactives show top-dose activity change, negative = inhibition, usual class: inhibitors; also: potency is read from the fitted curve at half-maximal effect; % is scaled to controls: 0 for no effect and ±100 for the full control effect; nearly all actives have a fitted effect of over 60% in size
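TGR 20 nM + NADPH 100 uM (dispensed conc.), cpd preinc 15 min RT; start with NADPH (500 uM addition) then DTNB (15 mM addition). Kinetic TNB absorbance, 405 nm filter. Four-parameter Hill fit across titration.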
LmPK inh: qHTS Assay for Inhibitors of Leishmania Mexicana Pyruvate Kinase (LmPK) | Potency, µM (titrated, usually from 57.5 µM), for inactives: at the top dose activity change, negative = inhibition, hits mostly inhibitors | purified LmPK, Kinase-Glo ATP luminescence, 1 h | hit rate 0.37% among 290,000 | AID 1721, 2009; also: potency is read from the fitted curve at half-maximal effect; % is scaled to controls: 0 for no effect and ±100 for the full control effect
Target sequence (Q27686 whole entry, looked up): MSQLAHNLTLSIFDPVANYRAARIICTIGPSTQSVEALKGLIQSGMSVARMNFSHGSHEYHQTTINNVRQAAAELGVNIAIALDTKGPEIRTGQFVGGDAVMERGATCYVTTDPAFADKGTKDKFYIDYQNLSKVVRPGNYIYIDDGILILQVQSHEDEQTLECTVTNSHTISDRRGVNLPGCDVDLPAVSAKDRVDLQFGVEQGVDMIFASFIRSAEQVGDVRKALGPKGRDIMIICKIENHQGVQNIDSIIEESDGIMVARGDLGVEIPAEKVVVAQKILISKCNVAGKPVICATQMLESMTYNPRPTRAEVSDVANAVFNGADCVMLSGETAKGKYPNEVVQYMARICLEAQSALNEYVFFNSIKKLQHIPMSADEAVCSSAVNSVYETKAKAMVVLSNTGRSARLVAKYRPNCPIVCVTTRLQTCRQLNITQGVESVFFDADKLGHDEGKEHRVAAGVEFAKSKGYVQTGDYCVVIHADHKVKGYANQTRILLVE
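Purified LmPK (0.1 nM) with 0.5 mM PEP and 0.1 mM ADP in imidazole buffer pH 7.2 with MgCl2/KCl, 1 h at room temperature. ATP formed was read by luciferase luminescence and normalized to no-enzyme and uninhibited controls.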
Giardia FBPA inh: qHTS Assay for Inhibitors of Fructose-1,6-bisphosphate Aldolase from Giardia Lamblia; A8B2U2; purified Giardia FBPA; Potency, µM (series often up to 59.6 µM), for the others: at the top dose activity, negative = inhibition, actives largely listed as inhibitors; hit rate 0.71% among 290,000; also: potency is read from the fitted curve at half-maximal effect; % is scaled to controls: 0 for no effect and ±100 for the full control effect; nearly all actives have a fitted effect of over 55% in size
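40 nM FBPA preincubated 10 min at RT with compound (up to 57.5 uM final), then substrate plus GAPDH/TPI/NAD/arsenate coupling and diaphorase/resazurin added. Fluorescence read after 20 min at RT, 525/598 nm.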
Shiga toxin inh: A qHTS for Small Molecule Inhibitors of Shiga Toxin; Vero cells, Shiga toxin protein synthesis inhibition reporter; inhibition, % at 38.7 µM; hit rate 9.2% among 290,000; AID 2315, 2010; in the data active = inhibition mostly above about 28%, no sharp cut-off; inactive = mostly below about 43%; also: 0% is about no effect
CHX counter: Cycloheximide Counterscreen for Small Molecule Inhibitors of Shiga Toxin. hit rate 12% among 300,000. cell reporter, cycloheximide protein synthesis inhibition counterscreen. max response, %; in the data active = max response mostly above about 13%, no sharp cut-off; inactive = mostly below about 14%; also: read at 38.3 µM for the half of the compounds with a filed dose; 0% is about no effect
* = called active by the depositor. Unless noted, calls follow the shape of the dose curve; as a rule, active = well fitted curve in the direction sought with a large enough effect; inconclusive = small, poorly fitted or top-dose-only effect, or another doubt; inactive = no such curve, though single readings can be large; an effect the other way counts as inactive or inconclusive.

`OCC[n+]1c2ccccc2nc2ccc(N3CCOCC3)cc21` gave TbPYK inhibitor -21%, Sm TGR block inconclusive, LmPK inh 16µM*, Giardia FBPA inh inconclusive, Shiga toxin inh 15 and CHX counter -2.
Screening Cc1c(C(=O)c2ccccc2)c2ccccn2c1CCc1ccccn1 returned TbPYK inhibitor -3%, Sm TGR block -30%, LmPK inh 3%, Giardia FBPA inh inconclusive, Shiga toxin inh 11 and CHX counter 9.
O=C(NCc1ccco1)c1cc(-c2ccccn2)nc2ccccc12 was read as TbPYK inhibitor -4%, Sm TGR block inconclusive, LmPK inh -1%, Giardia FBPA inh 2%, Shiga toxin inh 54 and CHX counter 2.
Screening Cc1nc2ccc(C(=O)N/N=C/c3ccccc3O)cc2[nH]1 returned TbPYK inhibitor -12%, Sm TGR block 4%, LmPK inh -2%, Giardia FBPA inh -12%, Shiga toxin inh 84* and CHX counter 44*.
O=C(NCCc1ccccc1)C1CCCN1S(=O)(=O)c1ccc(F)cc1 (stereo unspecified) was read as TbPYK inhibitor 5%.
CCOC(=O)c1c(NC(=O)c2nc(SCC)ncc2Cl)sc2c1CCCC2 was read as TbPYK inhibitor -7% and Sm TGR block 18%.
O=C(N/N=C/C1C(c2ccccc2)C1(Cl)Cl)c1cccc(Br)c1 (stereo unspecified) was read as TbPYK inhibitor -1%, Sm TGR block -22%, LmPK inh 0%, Giardia FBPA inh 1%, Shiga toxin inh 68 and CHX counter 23*.
Screening Clc1cc(Cl)c(OCc2nc(-c3ccccn3)no2)cc1Cl returned TbPYK inhibitor 0%, Sm TGR block 5%, LmPK inh 0%, Giardia FBPA inh 5%, Shiga toxin inh 125* and CHX counter 47*.
For CC(=O)c1ccc(NC(=O)C(C)NCc2ccccc2Cl)cc1 (stereo unspecified) the results were TbPYK inhibitor 1%, Sm TGR block 0%, LmPK inh -6%, Giardia FBPA inh 1%, Shiga toxin inh 23 and CHX counter 24*.
COc1ccc(OC)c(NS(=O)(=O)c2cc3c(cc2Cl)N(C(C)=O)CCO3)c1 was read as TbPYK inhibitor 0% and Sm TGR block 2.5µM*.
COc1cc(NC(=O)COC(=O)CC2CC3CCC2C3)cc(OC)c1 (stereo unspecified) was read as TbPYK inhibitor -5%.
For Fc1ccccc1CSCc1nc2ccccc2[nH]1 the results were TbPYK inhibitor 3%, LmPK inh -7%, Giardia FBPA inh -3%, Shiga toxin inh 101* and CHX counter 25*.
O=C1CN(C(=O)c2ccc(S(=O)(=O)N3CCCCC3)cc2)C(c2ccc(F)cc2)c2cc(Cl)ccc2N1 (stereo unspecified) was read as TbPYK inhibitor -8% and Sm TGR block -2%.
Screening Cc1ccccc1OCCNC(=S)Nc1ccccc1 returned TbPYK inhibitor 0%, Sm TGR block -14%, LmPK inh -1%, Shiga toxin inh 15 and CHX counter 10.
For C=C1C(=O)OC2C[C@@]3(C)CCCC(C)C3=CC12 (stereo partly specified) the results were Giardia FBPA inh -1%.
